From PubChem
Compounds with a hit are over-represented: about 19% of the library has one in this group of screens.
TGFb inhibitor = qHTS for Inhibitors of TGF-b; Potency, µM (doses to about 46.1 µM), for the others: top-dose activity, negative = inhibition, usual class: inhibitors; HepG2 CAGA-GFP TGF-b/SMAD3 reporter, GFP fluorescence, 18 h; TGF-beta stimulated, 500 pg/mL final; hit rate 1.2% among 410,000; further: potency means the concentration at half of the fitted maximal effect; on the % scale 0 is the no-effect control and ±100 the full control effect; nearly all actives have a fitted effect of over 65% in size
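Inhibition of TGF-beta-driven CAGA-GFP reporter expression in HEPG2 cells is measured by cellular GFP fluorescence after 18 h stimulation with 500 pg/mL recombinant TGF-beta in 1% FBS medium at 37 degrees C.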
TDP1 inh = qHTS Assay for Inhibitors of Tyrosyl-DNA Phosphodiesterase (TDP1); recombinant TDP1, AlphaScreen DNA substrate cleavage; Potency, µM (titrated, usually from 130 µM), for the others: at the highest dose activity change, negative = inhibition, hits mostly inhibitors; hit rate 0.28% among 350,000; further: potency means the concentration at half of the fitted maximal effect; on the % scale 0 is the no-effect control and ±100 the full control effect; nearly all actives have a fitted effect of over 40% in size
Target sequence (Q9NUW8 whole entry, looked up): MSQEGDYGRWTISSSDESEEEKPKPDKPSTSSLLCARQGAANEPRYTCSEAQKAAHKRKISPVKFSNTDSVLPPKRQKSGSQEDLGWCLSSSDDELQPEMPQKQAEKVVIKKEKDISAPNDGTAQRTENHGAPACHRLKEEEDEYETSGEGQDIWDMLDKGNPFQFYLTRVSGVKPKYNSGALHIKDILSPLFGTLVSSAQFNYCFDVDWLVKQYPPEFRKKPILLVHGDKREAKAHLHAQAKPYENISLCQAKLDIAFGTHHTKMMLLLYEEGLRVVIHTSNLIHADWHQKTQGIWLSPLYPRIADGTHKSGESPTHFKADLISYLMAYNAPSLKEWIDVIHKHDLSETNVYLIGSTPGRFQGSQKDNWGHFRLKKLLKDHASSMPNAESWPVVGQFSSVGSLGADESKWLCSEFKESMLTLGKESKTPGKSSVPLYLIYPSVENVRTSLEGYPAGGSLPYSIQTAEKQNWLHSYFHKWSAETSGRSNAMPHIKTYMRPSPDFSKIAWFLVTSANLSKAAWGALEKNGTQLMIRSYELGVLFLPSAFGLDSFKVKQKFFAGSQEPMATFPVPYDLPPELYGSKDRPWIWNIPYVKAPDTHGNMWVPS
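AlphaScreen read-out: signal falls as enzyme removes the 3' tyrosine-FITC from a 5'-biotinylated DNA oligo (15 nM, 5 min, RT). Enzyme was E. coli-made recombinant Tdp1 at 1 nM, exposed to compound for 15 min beforehand; beads 10 ug/ml, 10 min.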
TDP1 cell CPT = qHTS for Inhibitors of human tyrosyl-DNA phosphodiesterase 1 (TDP1): qHTS in cells in presence of CPT; chicken DT40 Tdp1-/-;hTDP1 cells + 20 nM CPT, ATP luminescence, 48 h; Potency, µM (doses to about 46.2 µM), without a hit: at the highest dose activity change, negative = growth inhibition, most hits filed as inhibitors; hit rate 12% among 420,000; further: potency means the concentration at half of the fitted maximal effect; on the % scale 0 is the no-effect control and ±100 the full control effect; nearly all actives have a fitted effect of over 55% in size
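Cell growth measured by CellTiter-Glo luminescence after a minimum 48 h, 37 C compound exposure with 20 nM CPT in Tdp1-knockout DT40 cells stably expressing hTDP1, seeded 400/well; qHTS titration format.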
HepG2 tox = qHTS for Inhibitors of TGF-b: Cytotox Counterscreen; HepG2 CAGA-GFP viability, ATP luminescence, 18 h; Potency, µM (doses to about 46.1 µM), without a hit: at the top dose activity change, negative = cytotoxicity, hits mostly cytotoxic; hit rate 0.76% among 410,000; AID 588856, 2011; further: potency means the concentration at half of the fitted maximal effect
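HepG2 CAGA-GFP cells (1000/well, DMEM with 1% FBS) received compound, then TGF-beta at 500 pg/mL final, and were incubated 18 hours at 37 degrees C. Viability was read by CellTiter-Glo luminescence. Media-only wells were set as complete cell-killing and DMSO as no toxicity.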
DT40 TDP1 no CPT = qHTS for Inhibitors of human tyrosyl-DNA phosphodiesterase 1 (TDP1): qHTS in cells in absence of CPT; DT40 Tdp1-/- hTDP1 cells, no CPT, ATP luminescence, 48 h; Potency, µM (doses to about 46.2 µM), inactives show top-dose activity change, negative = growth inhibition, most hits filed as inhibitors; hit rate 15% among 420,000; further: potency means the concentration at half of the fitted maximal effect; on the % scale 0 is the no-effect control and ±100 the full control effect; nearly all actives have a fitted effect of over 55% in size
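Seeded 400 DT40-hTDP1 cells/well (vehicle DMSO, no 20 nM CPT); pinned compounds; ≥48 hr at 37 °C; CellTiter-Glo luminescence as viability measure.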
IL-1B inflam inh = qHTS for Inhibitors of Inflammasome Signaling: IL-1-beta AlphaLISA Primary Screen; THP-1 LPS/ATP IL-1B secretion, AlphaLISA, 16 h; active compounds read low; hit rate 4.7% among 360,000; activity change, % at 57.5 µM; AID 743279, 2014; in the data active means activity change below about -50%; inconclusive means mostly about -30% to -49%; further: on the % scale 0 is the no-effect control and ±100 the full control effect
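THP-1 cells pretreated 1 hr with compounds (up to 57.5 uM final), then stimulated with LPS (250 ng/mL final) plus ATP (1.25 mM final); secreted IL-1B measured by AlphaLISA after 16 hr, decreased signal indicating inhibition.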
Starred values were filed as active, the others as inactive. Unless noted, the call rests on the fitted dose curve; in most records, active means well fitted curve in the direction sought with a large enough effect; inconclusive means small, poorly fitted or top-dose-only effect, or another doubt; inactive means no such curve, though single readings can be large; an effect the other way counts as inactive or inconclusive.

Screening O=C(Nc1ccccc1N1CCN(C(=O)c2ccc(Cl)cc2)CC1)c1ccc(Br)cc1 returned TGFb inhibitor 5%, TDP1 inh -2%, TDP1 cell CPT inconclusive, HepG2 tox -1%, DT40 TDP1 no CPT -2% and IL-1B inflam inh -16.
`O=C(Nc1cccnc1)c1cccs1` gave TGFb inhibitor -13%, TDP1 inh 4%, TDP1 cell CPT 0.33µM*, HepG2 tox 3%, DT40 TDP1 no CPT 0.37µM* and IL-1B inflam inh 22.
`O=C(NCc1ccccc1)C1=C[C@@H](c2csc3ccccc23)C[C@@H](OCc2ccc(CO)cc2)O1` gave TGFb inhibitor inconclusive, TDP1 inh 8%, TDP1 cell CPT 2.9µM*, HepG2 tox -30%, DT40 TDP1 no CPT 4.6µM* and IL-1B inflam inh inconclusive.
Cc1ccc(NC(=O)COC(=O)CSC(=S)N2CCOCC2)cc1 was read as TGFb inhibitor -3%, TDP1 inh 2%, TDP1 cell CPT -1%, HepG2 tox 11%, DT40 TDP1 no CPT -14% and IL-1B inflam inh 1.
Screening COc1ccc(N(Cc2ccccc2)C(=O)CSc2nnc(Cn3nnc4ccccc43)o2)cc1 returned TGFb inhibitor -11%, TDP1 inh 0%, TDP1 cell CPT 26µM*, HepG2 tox -10%, DT40 TDP1 no CPT 23µM* and IL-1B inflam inh -2.
Screening C=CC[C@@H](CC(=O)N[C@@H](CO)Cc1ccccc1)C(=O)N[C@H](COC(=O)[C@@H](CC=C)CC(=O)OC(C)(C)C)Cc1ccccc1 returned TGFb inhibitor inconclusive, TDP1 inh 1%, TDP1 cell CPT 13µM*, HepG2 tox -4%, DT40 TDP1 no CPT 21µM* and IL-1B inflam inh 9.
Screening O=C1C=CC(=O)N1c1ccccc1N1C(=O)C=CC1=O returned TGFb inhibitor inconclusive, TDP1 cell CPT 0.92µM*, HepG2 tox -95%, DT40 TDP1 no CPT 0.58µM* and IL-1B inflam inh -98*.
Screening CCOc1ccc(NC(=O)Cn2nc(CC)n3c(cc4sccc43)c2=O)cc1 returned TGFb inhibitor -2%, TDP1 inh -1%, TDP1 cell CPT 2%, HepG2 tox 3% and DT40 TDP1 no CPT -20%.
CCOC(=O)c1ccc(COC(=O)CNS(=O)(=O)c2ccccc2)cc1 was read as TGFb inhibitor 2%, TDP1 cell CPT 0%, HepG2 tox 1%, DT40 TDP1 no CPT -1% and IL-1B inflam inh 8.
Screening COc1ccc(C(C#N)=C2C=CC(=NO)C(C)=C2Cl)cc1 returned TGFb inhibitor inconclusive, TDP1 cell CPT 10µM*, HepG2 tox -29%, DT40 TDP1 no CPT 7.3µM* and IL-1B inflam inh -82*.
Screening Cc1cccc(NC(=O)c2ccccc2[N+](=O)[O-])n1 returned TGFb inhibitor -18%, TDP1 inh 7%, TDP1 cell CPT -1%, HepG2 tox -4%, DT40 TDP1 no CPT 9% and IL-1B inflam inh -1.
For CCOc1cc(-c2nc(-c3ccccc3OC)no2)cc(OCC)c1OCC the results were TGFb inhibitor 6%, TDP1 inh -1%, TDP1 cell CPT inconclusive, HepG2 tox -2%, DT40 TDP1 no CPT 29µM* and IL-1B inflam inh inconclusive.
`COc1ccc(C)cc1S(=O)(=O)Nc1cc2c3c(c1)CC(=O)N3CCC2` gave TGFb inhibitor -1%, TDP1 inh -3%, TDP1 cell CPT inconclusive, HepG2 tox -24%, DT40 TDP1 no CPT inconclusive and IL-1B inflam inh 30.
Screening COc1cccc(/C=N/NC(=O)CNC(=O)c2ccc3c(c2)OCCO3)c1O returned TGFb inhibitor -1%, TDP1 inh 0%, TDP1 cell CPT 16µM*, HepG2 tox 2%, DT40 TDP1 no CPT inconclusive and IL-1B inflam inh 48.
Cn1c(N)c(C(=O)COC(=O)c2cc(-c3ccccc3)nc3ccccc23)c(=O)n(C)c1=O was read as TDP1 inh 3%.
O=C(Nc1cccc(S(=O)(=O)N2CCCCC2)c1)c1ccccc1NS(=O)(=O)c1ccc(F)cc1 was read as TGFb inhibitor inconclusive, TDP1 inh 3%, TDP1 cell CPT inconclusive, HepG2 tox -10%, DT40 TDP1 no CPT 21µM* and IL-1B inflam inh 0.
CCCc1ccc(OCC(=O)Nc2cc(S(=O)(=O)CC)ccc2O)cc1 was read as TGFb inhibitor -5%, TDP1 inh 1%, TDP1 cell CPT 4%, HepG2 tox 3%, DT40 TDP1 no CPT -2% and IL-1B inflam inh 10.
Cc1cccc(-c2nc(NCCN(C)C)c3ccccc3n2)c1 was read as TGFb inhibitor -1%, TDP1 cell CPT -10%, HepG2 tox -25%, DT40 TDP1 no CPT inconclusive and IL-1B inflam inh -16.
Screening COc1ccc(OC)c(NC(=O)C(C)n2c(=O)cc(C)c3c(C)nn(-c4ccccc4)c32)c1 (stereo not given) returned TGFb inhibitor -5%, TDP1 inh -5%, TDP1 cell CPT -29%, HepG2 tox -21% and DT40 TDP1 no CPT -4%.
Cc1ccc2c(=O)cc(C(=O)N(Cc3ccccc3Cl)C3CCS(=O)(=O)C3)oc2c1 (stereo not given) was read as TGFb inhibitor -1%, TDP1 inh 2%, TDP1 cell CPT -27%, HepG2 tox -16% and DT40 TDP1 no CPT inconclusive.
For CO[C@H]1C=CO[C@@]2(C)Oc3c(C)c(O)c4c(O)c(c5c(c4c3C2=O)NC2(CCN(CC(C)C)CC2)N=5)=NC(=O)C(C)=CC=C[C@H](C)[C@H](O)[C@@H](C)[C@@H](O)[C@@H](C)[C@H](OC(C)=O)[C@@H]1C the results were TDP1 inh 9%.
CCOC(=O)c1cccc(NC(=O)CSc2nc3cc4ccccc4cc3[nH]2)c1 was read as TGFb inhibitor inconclusive, TDP1 inh 3%, TDP1 cell CPT inconclusive, HepG2 tox -50% and DT40 TDP1 no CPT 23µM*.
`CC1CN(c2ccc([N+](=O)[O-])c(NCCOc3ccccc3)c2)CCN1` (stereo not given) gave TGFb inhibitor inconclusive, TDP1 inh 11%, TDP1 cell CPT inconclusive, HepG2 tox -49%, DT40 TDP1 no CPT inconclusive and IL-1B inflam inh -62*.
Screening COc1cc(CN2C(=O)CC[C@@H]3CN(Cc4ccccn4)CC[C@@H]32)cc(OC)c1OC returned TDP1 cell CPT 3% and DT40 TDP1 no CPT -23%.
COc1ccc(Cc2n[nH]c(=S)n2C)cc1Br was read as TGFb inhibitor -2%, TDP1 inh -3%, TDP1 cell CPT 1%, HepG2 tox 13%, DT40 TDP1 no CPT -10% and IL-1B inflam inh -68*.
